In all, about 310,000 compounds went through this assay and about 2,200 (0.71%) showed an effect of 50% or more. Effects have a minus sign here. The sample holds strong results, similar compounds and a random draw of the others, so the mix is not that of the screen.
molecular target: human ether-à-go-go-related gene (hERG) potassium channel (human, UniProt Q12809); assay: primary screen, population patch clamp on CHO cells stably expressing hERG; higher = less effect of the substance
Sequence (Q12809 whole entry, looked up): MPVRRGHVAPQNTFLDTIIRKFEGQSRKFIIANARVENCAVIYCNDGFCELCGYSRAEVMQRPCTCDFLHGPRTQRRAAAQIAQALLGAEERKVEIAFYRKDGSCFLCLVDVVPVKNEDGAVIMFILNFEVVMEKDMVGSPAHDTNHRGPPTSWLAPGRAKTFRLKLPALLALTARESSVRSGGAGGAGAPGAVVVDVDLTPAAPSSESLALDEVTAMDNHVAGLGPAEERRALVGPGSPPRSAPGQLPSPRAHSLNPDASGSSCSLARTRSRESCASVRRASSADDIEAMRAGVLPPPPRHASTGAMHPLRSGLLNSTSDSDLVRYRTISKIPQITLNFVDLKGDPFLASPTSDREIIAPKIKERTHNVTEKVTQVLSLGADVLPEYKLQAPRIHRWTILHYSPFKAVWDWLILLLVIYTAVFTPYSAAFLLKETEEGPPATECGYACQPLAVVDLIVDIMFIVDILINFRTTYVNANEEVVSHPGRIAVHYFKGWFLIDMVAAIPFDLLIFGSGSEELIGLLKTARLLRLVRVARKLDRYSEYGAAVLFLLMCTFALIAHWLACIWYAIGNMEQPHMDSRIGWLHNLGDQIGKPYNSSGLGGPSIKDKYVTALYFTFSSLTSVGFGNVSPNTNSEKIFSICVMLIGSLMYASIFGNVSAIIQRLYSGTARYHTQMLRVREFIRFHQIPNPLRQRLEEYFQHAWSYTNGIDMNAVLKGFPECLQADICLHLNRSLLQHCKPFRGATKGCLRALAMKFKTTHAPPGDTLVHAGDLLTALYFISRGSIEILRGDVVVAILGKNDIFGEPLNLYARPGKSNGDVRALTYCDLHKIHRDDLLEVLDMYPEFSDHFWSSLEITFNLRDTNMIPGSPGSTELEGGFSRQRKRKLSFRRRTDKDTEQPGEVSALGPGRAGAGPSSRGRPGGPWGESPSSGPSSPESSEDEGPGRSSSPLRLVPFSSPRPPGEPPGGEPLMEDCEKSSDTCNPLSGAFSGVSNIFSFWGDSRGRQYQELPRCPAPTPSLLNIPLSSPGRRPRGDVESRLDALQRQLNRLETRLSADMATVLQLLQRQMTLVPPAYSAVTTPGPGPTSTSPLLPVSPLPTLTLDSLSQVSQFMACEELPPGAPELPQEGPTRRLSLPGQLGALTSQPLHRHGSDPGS

SMILES | hERG current change (%, negative = inhibition) at 1uM
COc1ccc(CC(=O)Nc2c(C(=O)N3CCN(c4ncccn4)CC3)oc3ccccc23)cc1 | -21.4%
Cc1cccc(OC(=O)NCCOC(=O)N(O)c2ccc(Cl)cc2)c1 | 1.04%
OCC1(CCc2ccccc2)CCN(Cc2cccn2-c2cccnc2)CC1 | -23.3%
S=C1NC(c2ccccc2)N2C(=S)NC(c3ccccc3)N12 (centres unmarked) | 3.38%
CCN1CCN(C(c2ccc(OC)cc2)C(O)C(=O)c2c[nH]c3ccccc23)CC1 (centres unmarked) | -64.4%
COc1ccc(C)cc1S(=O)(=O)NCC(c1ccc2c(c1)OCO2)N1CCOCC1 (centres unmarked) | 5.86%
Cc1cc(C)n2nc(-c3cnn(C)c3C(F)(F)F)cc2n1 | 1.96%
COc1cccc(-c2nc(CS(=O)(=O)CC(=O)NCCCN3CCOCC3)c(C)o2)c1 | 10.9%
O=C(Cc1csc(-c2ccccc2)n1)NCc1ccc(F)cc1 | 4.14%
CN(C)C1=NC[C@H](Cc2ccccc2)N1CCCCc1ccccc1 | -42.2%
Cl.c1ccc(CN2CCN(CCN3CCn4c3nc3ccccc34)CC2)cc1 | -62.3%
CCOC(=O)c1cnc2ccc(OC)cc2c1NCCN1CCOCC1 | -13.3%
C=CCn1cc(CN2CCC(C(=O)Nc3cccc(-c4cccc(Cl)c4)c3)CC2)c(C)n1 | -30%
CCN(c1ccccc1)S(=O)(=O)c1ccc2ccccc2c1 | 14.6%
COc1ccc(CN2CCC(n3nccc3NC(=O)CCOc3ccccc3)CC2)cc1C | -16.2%
COc1ccc(CCNC2CC(=O)N(CCc3ccc(OC)c(OC)c3)C2=O)cc1 (centres unmarked) | 7.42%
CCCCNC(=O)CN(c1ccc(Cl)c(Cl)c1)S(C)(=O)=O | 7.06%
Cc1ccc(N(CC(O)CN2CCCCC2)S(=O)(=O)c2ccc(C)cc2)cc1 (centres unmarked) | 12.8%
Cc1ccc(-n2cccn2)c([C@@H]2C[C@H]3CN(C)C(=O)[C@]34CCCN24)c1 | -15%

SMILES | hERG current change (%, negative = inhibition) at 1uM
O=C(O)C(=O)O.c1ccc(COc2ccc(OCCCN3CCCC3)cc2)cc1 | -39.1%
CCN(CC)CCOC(=O)c1ccc(NC(=O)/C=C/c2cccs2)cc1.Cl | -53.5%
COc1cccc(NC(=O)CCNC(=O)C2CCN(S(=O)(=O)c3ccc(F)cc3)CC2)c1 | 14.9%
CCOC(=O)C1(Cc2ccccc2C(F)(F)F)CCN(C(C)CCn2cccn2)CC1 (centres unmarked) | -40.8%
CCc1ccc2nc(Nc3nc(COC)cc(=O)[nH]3)nc(C)c2c1 | -64.8%
COc1ccccc1/C=C/C(=O)Nc1cccc(S(=O)(=O)NC2=NCCCCC2)c1 | 13.1%
Cc1ccc2c(c1)CC1(CN2C)C(=O)NC(=O)N(C(C)C)C1=O (centres unmarked) | 19.3%
COc1ccc(CCNc2nc(-c3cccnc3)cs2)cc1OC | 23.6%
Cc1cccc(CN2CCN(Cc3ccc(-n4cccn4)cc3)CC2CCO)n1 (centres unmarked) | -1.6%
O=C(Nc1ccccc1)OCCOc1ccc(Br)cc1 | 11.2%
OC(CCCN1CCC(O)(c2ccc(Cl)cc2)CC1)c1ccc(F)cc1 (centres unmarked) | -72.7%
Cc1nc2ccccc2c(=O)n1NC(=O)/C=C/c1ccc(Br)cc1 | 2.25%
O=C(CSc1cn(Cc2ccccc2)c2ccccc12)N1CCOCC1 | -4.92%
CCOC(=O)C1CCN(C(=O)N(CC)CC)CC1 | 3.77%
Cc1occc1-c1nnc(SCC(=O)Nc2nccs2)n1Cc1ccco1 | 3.28%
CC1CCN(CCCn2c(SCC(=O)Nc3ccccc3Cl)nc3ccccc3c2=O)CC1 | -34.1%
Cc1ccccc1Nc1nc(N)nc(CSc2nc3ccccc3c(=O)n2C)n1 | 9.44%
CCOc1ccc(CSC(=N)N)cc1[N+](=O)[O-].Cl | -50.3%
Fc1ccc(-c2n[nH]c(=S)c3ccccc23)cc1 | 9.98%

SMILES | hERG current change (%, negative = inhibition) at 1uM
O=C(c1ccc(OC2CCN(CCc3ccccc3)CC2)cc1)N1CCCC1 | -1.63%
Cc1cc(Cl)ccc1NC(=O)CN1CCN(C(=O)c2ccco2)CC1 | -57.1%
CN1C(=O)/C(=C\c2cc(Br)cs2)c2ccccc21 | 12.7%
COc1ccc(Sc2ccc(NC(=O)c3ccccc3Cl)cc2C#N)cc1 | 8.52%
COc1ccc(/C=C2\Oc3cc(OC(=O)N4CCOCC4)ccc3C2=O)cc1 | 3.7%
O=C(NCc1ccccc1)c1cccc(S(=O)(=O)NCc2ccccc2)c1 | 6.18%
Cc1ccc2cc(CN(CCN3CCCC3)C(=O)Nc3ccc(F)cc3)c(=O)[nH]c2c1C | -8.93%
O=C(CN1CCN(C(=O)c2ccco2)CC1)Nc1cc(Cl)ccc1Cl | -8.91%
O=C(O)C(=O)O.c1ccc(-c2ccccc2OCCCN2CCCCC2)cc1 | -69.1%
CC1(C)Cc2c(cnn2-c2ccc(F)cc2)C(NC(=O)c2ccoc2)C1 (centres unmarked) | -95.7%
Br.CCCCCCn1c2c(c(=N)c3c1CCC3)CCC2 | -54%
CCCCn1c(CCNC(=O)c2ccco2)nc2ccccc21 | 7.54%
COc1ccc(NC(C)=[N+](C)CCNS(=O)(=O)c2ccc(Cl)cc2)cc1.[I-] | -59.5%
CCc1nnc(NC(=O)C(C)N2C(=O)C3C4C=CC(C4)C3C2=O)s1 (centres unmarked) | 3.03%
Cc1cc(C)nc(NC(=S)Nc2cccc(F)c2)c1 | 6.3%
Cc1c(N(C)C)nc2ccccc2c1N.O=C(O)C(=O)O | -8.8%
O=c1c2ccccc2[nH]c(=S)n1CCCN1CCC(Cc2ccccc2)CC1 | -52%
COc1ccc(S(=O)(=O)n2nc(OC(=O)C3CCCCC3)cc2N)cc1 | 9.89%

Source: article PMC4336329 (PLoS ONE, 2015)
